# Results: PubChem BioAssay AID722 (NMMLSC, 2007)
# Hit rate of the full screen: of about 1,300 compounds, about 40 (3%) were called active. This excerpt belongs to a sample that is enriched for actives. Unmarked numbers belong to inactive results. Rule as the data show it: active = inhibition above about 30%; inactive = the rest.
# Target: fMet-Leu-Phe receptor (Homo sapiens) (UniProt P21462)
# Assay: FPR1 fluorescent ligand binding inhibitors, primary screen, cell-based, flow cytometry, SAR analysis (AID 722)
# Conditions: FPR-expressing cells, hits give high values, concentration not given here
# Sequence of fMet-Leu-Phe receptor (Homo sapiens) (P21462 whole entry, looked up): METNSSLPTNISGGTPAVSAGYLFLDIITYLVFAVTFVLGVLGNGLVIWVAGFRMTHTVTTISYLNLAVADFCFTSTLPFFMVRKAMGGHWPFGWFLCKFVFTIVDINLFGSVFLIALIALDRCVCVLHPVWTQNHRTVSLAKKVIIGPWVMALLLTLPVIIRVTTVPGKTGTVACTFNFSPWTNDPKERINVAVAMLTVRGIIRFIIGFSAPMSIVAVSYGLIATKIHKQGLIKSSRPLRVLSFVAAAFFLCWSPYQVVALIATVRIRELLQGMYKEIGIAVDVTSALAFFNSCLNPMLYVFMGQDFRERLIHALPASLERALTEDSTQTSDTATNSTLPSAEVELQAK
row,Structure (SMILES),inhibition
1,Cc1cccc(C(=O)N(C(=O)c2cccc(C)c2)c2ncccn2)c1,-8.2%
2,COc1ccc(C2CC(=O)C3=C(C2)NC(=O)CC3c2cccs2)cc1OC (stereo unspecified),-3.3%
3,CCc1c(C)nc2c(-c3ccccc3OC)c(C)[nH]n2c1=O,5.5%
4,O=C(C1=C(O)C(=O)N(CCc2ccccc2)C1c1ccc([N+](=O)[O-])cc1)c1cccs1 (stereo unspecified),-7.4%
5,O=C(NC(c1nnc(-c2ccccc2)o1)c1ccccc1F)c1ccc(F)cc1 (stereo unspecified),-6%
6,COc1ccc(C2/C(=C(\O)c3ccc(F)cc3)C(=O)C(=O)N2c2nnc(C)s2)cc1 (stereo unspecified),4.6%
7,COc1ccc(-c2c(C(F)(F)F)oc3cc(OC(=O)c4ccc(C)cc4)ccc3c2=O)cc1OC,-0.2%
8,O=C1C(=O)N(CCc2c[nH]c3ccccc23)C(c2ccc(Cl)cc2)/C1=C(/O)c1ccc(F)cc1 (stereo unspecified),1.5%
9,COc1ccc(C2C(C(=O)c3cccs3)=C(O)C(=O)N2CCCn2ccnc2)cc1 (stereo unspecified),42.2% (active)
10,COc1ccc(C2C(C(=O)c3cccs3)=C(O)C(=O)N2CCCN2CCOCC2)cc1 (stereo unspecified),6.5%
11,O=c1c2cccnc2n(Cc2ccccc2F)c(=O)n1Cc1cccs1,-0.6%
12,CCc1cc2c(=O)c(-c3nc4ccccc4n3C)c(C)oc2cc1O,-2.5%
13,CCOC(=O)c1c(NC(=O)c2cccc(Br)c2)sc(C)c1C,-4.3%
14,O=C1CSC(c2cccc(F)c2)N1c1c(F)cccc1F (stereo unspecified),0.4%
15,CCOC(=O)c1c(NC(=O)c2ccc(Cl)cc2)sc(C)c1C,-1%
16,O=C1NC(c2ccccc2Cl)/C(=C(/O)c2ccc(Br)cc2)C1=O (stereo unspecified),8.6%

row,Structure (SMILES),inhibition
1,CCCCc1c(O)nc(SCCN(C)C)n(-c2ccccc2)c1=O,-1%
2,COc1ccc(-c2c(C)[nH]n3c(=O)cc(Cc4ccccc4)nc23)cc1,-1.1%
3,O=C1CC(c2ccccc2C(F)(F)F)C2=C(CC(c3cccs3)CC2=O)N1 (stereo unspecified),32.3% (active)
4,O=C1C(=O)N(Cc2cccnc2)C(c2ccccc2Cl)/C1=C(\O)c1ccccc1 (stereo unspecified),1.8%
5,CCc1c(C)sc(NC(=O)c2cccc(F)c2)c1C(=O)OC,-9.8%
6,O=C1CC(c2ccccc2)C2=C(CC(c3cccs3)CC2=O)N1 (stereo unspecified),-21.7%
7,CCOC(=O)c1c(NC(=O)c2cc(F)c(F)cc2Cl)sc2c1CCC2,-9.6%
8,O=C1C(=O)N(c2nc3ccccc3s2)C(c2cccc(F)c2)/C1=C(\O)c1ccccc1 (stereo unspecified),4.3%
9,O=C1CC(c2cccc(Cl)c2Cl)C2=C(CC(c3cccs3)CC2=O)N1 (stereo unspecified),-15.7%
10,O=C(c1ccccc1)N(Cc1ccco1)Cc1ccccc1Cl,-5%
11,CCOC(=O)c1c(NC(=O)C2CCCC2)sc2c1CCC(CC)C2 (stereo unspecified),-13.3%
12,COc1ccc(C2C(C(=O)c3ccco3)=C(O)C(=O)N2CCN2CCOCC2)cc1OC (stereo unspecified),-43.5%
13,Cc1cc(N2C(=O)CSC2c2ccccc2F)ccc1Br (stereo unspecified),0.4%
14,O=C(C1=C(O)C(=O)N(CCCn2ccnc2)C1c1ccc(Cl)cc1Cl)c1ccco1 (stereo unspecified),1.7%
15,COc1cc(C2C(C(C)=O)=C(O)C(=O)N2c2ccc(Br)cc2)ccc1O (stereo unspecified),35.8% (active)
